# PubChem BioAssay (Tox21)
# Inconclusive results are not listed. The source made the active and inactive calls. Calls follow the shape of the dose curve; as a rule, active = well fitted activation curve with a large enough effect in the signal ratio in the repeat runs (not every such curve was filed as active); inconclusive = weak or mixed curves, or effect the other way; inactive = no such curve, though single readings can be large or run the other way; the % refers to the signal ratio.
# Biological target: Glucocorticoid receptor (Homo sapiens) (UniProt P04150)
# Experiment: qHTS assay to identify small molecule agonists of the glucocorticoid receptor (GR) signaling pathway (AID 720691)
# Details: GR-bla HeLa, beta-lactamase reporter ratio, 18 h; series mostly up to 62.4 µM; activation: at the top concentration
# Text: U.S. Tox21 Program National Center for Advancing Translational Sciences [NCATS] NIH Chemical Genomics Center [NCGC] U.S. Environmental Protection Agency [EPA] National Institutes of Environmental Health Sciences [NIEHS] National Toxicology Program [NTP] U.S. Food and Drug Administration [FDA] Tox21 Assay Overview: The Glucocorticoid receptor (GR) is one of the members of the nuclear receptor family of ligand-dependent transcription factors. GR plays a critical role in carbohydrate, protein and lipid metabolisms and programmed cell death. CellSensor GR-bla HeLa cell line (Invitrogen) contains a beta-lactamase reporter gene under the control of the glucocorticoid response element stably integrated into HeLa cells, a cervical cancer cell line that expresses glucocorticoid receptor. The activation of the reporter gene under culture conditions can be detected by fluorescence intensity. This cell line has been used to screen the Tox21 10K compound library and to identify the compounds that activate the GR signaling.
# Tox21 Assay Protocol Summary: The GR-bla HeLa cells were dispensed at 1500 cells/6 ul/well in 1536-well black wall/clear bottom plates using a Multidrop Combi (ThermoFisher Scientific, Waltham, MA) dispenser. After the assay plates were incubated at a 37 C/5% CO2 incubator for 4 hours, 23 nL of compounds dissolved in DMSO, positive controls or DMSO only was transferred to the assay plate by a pintool station (Kalypsys, San Diego, CA). The plates were incubated at 37 C for 18 hours. After 1 uL of LiveBLAzerTM B/G FRET substrate was added using a Flying Reagent Dispenser (Aurora Discovery, San Diego, CA), the plates were incubated at room temperature for 2 hours, and fluorescence intensity was measured by an Envision plate reader (PerkinElmer, Shelton, CT).
# % is scaled to controls: 0 for no effect and ±100 for the full control effect.
# Sequence of Glucocorticoid receptor (Homo sapiens) (P04150 whole entry, looked up): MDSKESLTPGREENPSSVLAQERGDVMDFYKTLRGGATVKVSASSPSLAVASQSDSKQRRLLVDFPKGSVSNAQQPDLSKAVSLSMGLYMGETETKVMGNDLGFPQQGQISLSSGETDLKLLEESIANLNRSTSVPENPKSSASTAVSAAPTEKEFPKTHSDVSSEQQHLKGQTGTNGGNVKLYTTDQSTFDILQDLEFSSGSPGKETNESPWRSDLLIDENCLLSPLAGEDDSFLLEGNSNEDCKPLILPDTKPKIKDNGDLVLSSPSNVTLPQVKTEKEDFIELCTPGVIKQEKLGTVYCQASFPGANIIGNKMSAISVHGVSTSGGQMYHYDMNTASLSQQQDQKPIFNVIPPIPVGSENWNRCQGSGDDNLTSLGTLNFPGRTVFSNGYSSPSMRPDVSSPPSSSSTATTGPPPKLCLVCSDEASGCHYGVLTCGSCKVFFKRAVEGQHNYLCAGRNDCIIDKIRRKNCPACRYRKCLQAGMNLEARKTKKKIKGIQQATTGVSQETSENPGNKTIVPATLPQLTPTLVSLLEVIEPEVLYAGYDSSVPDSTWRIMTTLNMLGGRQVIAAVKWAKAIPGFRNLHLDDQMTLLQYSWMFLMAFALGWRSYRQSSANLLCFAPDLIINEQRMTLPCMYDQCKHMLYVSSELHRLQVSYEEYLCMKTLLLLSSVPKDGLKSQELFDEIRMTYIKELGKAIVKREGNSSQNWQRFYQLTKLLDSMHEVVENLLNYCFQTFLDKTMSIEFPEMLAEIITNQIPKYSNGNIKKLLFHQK
row,Compound,activation
1,CC(C)c1ccc(C#N)cc1,0.595% (inactive)
2,CC1C(C)(C)C2=C(C(=O)CCC2)C1(C)C (stereo not given),-0.0455% (inactive)
3,COC(=O)c1sccc1S(N)(=O)=O,0.548% (inactive)
4,O=C(O)CCC(=O)c1ccc(-c2ccccc2)cc1,-0.516% [at 29.2 µM] (inactive)
5,Nc1ccc(F)cc1,-0.847% [at 79.2 µM] (inactive)
6,CC(C)(O)CCc1ccccc1,0.962% (inactive)
7,COc1cc(NS(=O)(=O)c2ccc(N)cc2)nc(C)n1,0.297% (inactive)
8,O=C(O)CCC(=O)OC[C@@H](NC(=O)C(Cl)Cl)[C@H](O)c1ccc([N+](=O)[O-])cc1,1.41% (inactive)
9,CCCCCCCCCCCCCCCC(=O)OCC,-0.646% (inactive)
10,COC(CC(C)CCCC(C)(C)O)OC (stereo not given),1.55% (inactive)
11,O=[N+]([O-])c1ccc2ncccc2c1,0.0389% (inactive)
12,CC(C)COC(=O)c1ccc(O)cc1,-7.51% (inactive)
13,FC(F)(F)C(F)(F)C(F)(F)C(F)(F)CCI,1.37% [at 29.2 µM] (inactive)
14,O=C1OC[C@H](Cc2cccc(O)c2)[C@H]1Cc1cccc(O)c1,-0.0607% [at 29.2 µM] (inactive)
15,CC(C)(C)NCC(O)COc1cccc2c1C[C@H](O)[C@H](O)C2 (stereo not given in full),1.44% [at 29.2 µM] (inactive)
16,CCCCCCOC(=O)CCCCC,-2.09% (inactive)
17,COC(OC)OC,1.37% (inactive)
18,C1CCCCC1,-0.168% [at 79.2 µM] (inactive)
19,O=P(O)(O)Oc1ccccc1,-1.38% (inactive)
20,CCCCCc1ccco1,-0.29% (inactive)

row,Compound,activation
1,C=CC(=O)NC(C)C,0.934% (inactive)
2,CC(C)Cc1ccc(CC(=O)O)cc1,-0.643% (inactive)
3,CC(C)CC(O)CC(C)C,-0.0919% (inactive)
4,CCCCCCC(O)CCCCCCCCCCC(=O)OC (stereo not given),0.138% (inactive)
5,SCCc1cnccn1,4.36% (inactive)
6,NC(=O)CCCCC(N)=O,0.0554% [at 79.2 µM] (inactive)
7,OCC(CO)n1cnc(-c2ccc(F)cc2)c1-c1ccnc(Oc2ccccc2)n1,-0.0176% (inactive)
8,CC1=C2[C@@H]([C@H](C)CC[C@H]2/C=C(\C)C(=O)O)[C@H](O)C1,0.702% (inactive)
9,CC(C)C1CCC(C(=O)N[C@H](Cc2ccccc2)C(=O)O)CC1 (stereo not given in full),-6.14% (inactive)
10,CCCCCCCCCCCCCCN(C)C,-1.13% [at 29.2 µM] (inactive)
11,CCC(CO)(CO)[N+](=O)[O-],-1.15% (inactive)
12,CC1=CC[C@@]23C[C@@H]1C(C)(C)[C@@H]2CC[C@H]3C,0.377% (inactive)
13,CC(C)C(=O)OCCOc1ccccc1,-0.27% (inactive)
14,O=C(c1ccccc1)C1CCC1,-0.607% (inactive)
15,COc1cc(S(=O)(=O)Nc2ccccc2)c(OC)cc1N,-4.23% (inactive)
16,O=C(O)CCCc1c[nH]c2ccccc12,-2.24% (inactive)
17,CC(=O)c1ccc[nH]1,-1.85% (inactive)
18,Cc1c(C2(c3cc(Br)c(O)c(Br)c3C)OS(=O)(=O)c3ccccc32)cc(Br)c(O)c1Br,-7.03% (inactive)
19,Cc1ccccc1S(N)(=O)=O,-1.43% (inactive)
20,CC(=O)Oc1cccc(O)c1,3.05% (inactive)
